# This is a sample that favours compounds with a hit; in the whole collection about 2.3% have one here.
# hiPSC survival: enhancers of human iPSC single-cell survival; 360,000 compounds, 0.044% hits; survival enhancement, % at 20 µM; hiPSC single-cell survival, ATPlite luminescence; 100% = ROCK inhibitor wells, 0% = DMSO; in the data active = survival enhancement above about 18%;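 also: cells exposed to compounds for 16 hours before the ATP read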
# TWEAK Fn14 block: TWEAK-Fn14 signaling inhibition; TWEAK-stimulated Fn14 reporter cells, luciferase luminescence, 8 h; inhibition, % at 10 µM; 360,000 compounds, 2% hits; in the data active = inhibition above about 50%
# CF NFkB block: blocks PAF-induced NF-kB reporter in cystic fibrosis cells; AID 588850; inhibition, % at 5 µM; KKLEB NF-kB-GFP reporter, GFP fluorescence overnight; 360,000 compounds, 0.86% hits;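 active = at least 50% inhibition at 5 µM, scaled per plate between neutral and stimulator controls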;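 also: PAF is a Pseudomonas aeruginosa culture filtrate used as stimulus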
# HIF-2a inh: HIF-2a inhibition. inhibition, % at 18.8 µM. AID 624352. 786-0 RCC cells HIF-2a reporter, luciferase luminescence, overnight. 360,000 compounds, 0.72% hits;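 active = inhibition of the luminescence signal of 40% or more relative to plate controls, in a single-dose primary screen at 18.75 µM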
# LGR2 inh: inhibitors of bursicon-induced Drosophila LGR2 receptor cAMP signaling | 380,000 compounds, 0.35% hits | inhibition, % at 9.99 µM | AID 720647 | HEK293 LGR2, CRE-luciferase, bursicon-stimulated, 4 h;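 active = drop in luminescence signal, shown as inhibition above about 50% in the replicate tests, limit read from the data, passing the limit was not always enough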;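 also: agonist challenge used bursicon conditioned medium at about half maximal strength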
# KKLEB tox: CF airway cell cytotoxicity counter-screen | KKLEB CF airway cells viability, ATPlite luminescence, overnight; active compounds read low; cells stimulated with P. aeruginosa culture filtrate | activity change (cytotoxicity), % at 5 µM | 360,000 compounds, 0.36% hits | AID 602141;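 active = corrected activity change at or below -50% at 5 µM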
# Hits are given with their value; – = inactive; · = no result given; ! = not active in a repeat.
SMILES,hiPSC survival,TWEAK Fn14 block,CF NFkB block,HIF-2a inh,LGR2 inh,KKLEB tox
CN1C(=O)c2cc(NC(=O)Cc3ccccc3)ccc2OC[C@@H]2O[C@@H](CC(=O)O)CC[C@@H]21,·,·,·,·,–,·
CCOC(=O)/C(C#N)=C\c1cc(C)n(-c2ccccc2)c1C,–,81.2,–,–,·,–
CC1Cc2cc(/C(O)=C3/C(=O)C(=O)N(Cc4ccco4)C3c3cccs3)ccc2O1 (configuration not stated),–,65.5,–,–,·,–
Cc1cccc2c3nc4ccccc4nc3n(C)c12,–,54,–,–,–,–
O=C(NC1CCCCCCC1O)c1ccccc1 (configuration not stated),–,–,–,–,–,–
O=C(CNC(=O)c1ccc(Br)cc1)c1ccccc1,–,–,–,–,·,–
CCN1CCN(c2nc(-c3ccccc3Cl)nc3ccccc23)CC1,–,68,–,–,–,–
CCOC(=O)c1cn[nH]c1NC(=S)Nc1ccc(Cl)cc1,–,60,–,–,–,–
COc1ccc(N2C(=S)N(C(=O)c3ccccc3)C(=Nc3ccccc3)C2=Nc2ccccc2)cc1,–,74.7,–,–,·,–
c1ccc(CN2CCN(c3ncnc4c3[nH]c3ccccc34)CC2)cc1,–,97,–,–,·,–
COc1cccc(/C=N/Nc2ncnc(Cl)c2N)c1O,–,–,–,63,·,–
CN(C)S(=O)(=O)c1ccc2nc(NC(=O)c3cccnc3)sc2c1,–,–,–,–,·,–
Cn1c(SCC(=O)N/N=C/c2ccc([N+](=O)[O-])s2)nnc1-c1ccccc1,–,58.3,–,–,–,–
CCCCC1CCC(c2nc(-c3ccccn3)no2)CC1 (configuration not stated),–,55.5,–,–,·,–
N#CC1=C(N)N(c2ccc(Oc3ccccc3)cc2)C(=O)C1,–,88,–,–,·,–
O=C(Nc1nc2cc(Cl)ccc2s1)C1CCCN(S(=O)(=O)c2cccc3cccnc23)C1 (configuration not stated),–,84,–,–,·,–
COc1cccc(/C=N/NC(=O)c2nnn(-c3nonc3N)c2C(C)C)c1OCc1ccc(F)cc1,–,63.0,–,–,·,–
CN1[C@H](C(=O)NCCCN2CCOCC2)[C@@H](CO)[C@@H]2Cn3c(ccc(/C=C/c4ccccc4)c3=O)[C@@H]21,·,·,·,·,–,·
CCCNC(=O)N1CCC2(CC1)CN(C(=O)c1cccnc1)[C@H](CO)c1[nH]c3cc(OC)ccc3c12,·,·,·,·,–,·
C[C@@H]1CN([C@@H](C)CO)C(=O)Cc2cc(NC(=O)CCC(F)(F)F)ccc2O[C@@H]1CN(C)Cc1ccc2c(c1)OCO2,·,·,·,·,–,·
COCC(=O)N(C)C[C@H]1Oc2ncc(C#C[C@@H](C)O)cc2C(=O)N([C@H](C)CO)C[C@H]1C,·,·,·,·,–,·
CCn1cc(/C=C(\NC(=O)c2ccccc2F)C(=O)NCCCN2CCOCC2)c2ccccc21,–,68,–,–,–,–
O=C1N=C(N2CCCC2)S/C1=C\C=C\c1ccccc1,–,76.8,–,–,·,–
CCC(=O)Nc1ccc2c(c1)C(=O)N(C)C[C@H](OC)[C@@H](C)CN(C(=O)CC1CC1)[C@H](C)CO2,·,·,·,·,–,·
COc1ccc(NC(=O)C2=Cc3cccc(OC)c3OC2)cc1,–,–,–,–,–,–
SMILES,hiPSC survival,TWEAK Fn14 block,CF NFkB block,HIF-2a inh,LGR2 inh,KKLEB tox
Cc1cc(N2CCOCC2)nc(NCc2ccccc2)n1,–,–,–,–,–,–
CC(C)(C)n1nc(Cc2cccc3ccccc23)c2c(N)ncnc21,–,–,50.4,–,–,–
CC(NC(=O)c1ccco1)c1nc(-c2ccc(C(C)(C)C)cc2)no1 (configuration not stated),–,57.3,–,–,–,–
COc1ccc(CN(C)C[C@@H]2Oc3c(NC(=O)c4cnccn4)cccc3C(=O)N([C@H](C)CO)C[C@H]2C)cc1,·,·,·,·,–,·
COc1cc(C(=O)N2CCN(c3ccc([N+](=O)[O-])cc3)CC2)ccc1OCc1c(C)noc1C,–,73.0,–,–,·,–
CCc1ccccc1NC(=O)CN(C)C(=O)Cn1cnc2ccc(Cl)cc2c1=O,–,–,–,–,–,–
Cc1ccc(C)c(C(=O)CSc2nnc(C)s2)c1,–,–,–,–,–,–
CO[C@@H]1CN(C)C(=O)c2ccc(NC(=O)Nc3ccc(Cl)cc3)cc2OC[C@@H](C)N(C(=O)Nc2c(C)noc2C)C[C@H]1C,·,·,·,·,–,·
CN(C)CCCNc1cc(O)c2ncccc2c1,–,–,–,–,96.9,–
COc1ccc(/C=C/C(=O)c2ccc3c4c(cccc24)CC3)cc1,–,–,–,–,·,–
CN(C)c1ccc(CC(=O)N2CCCC(c3cc(C(=O)Nc4ccc5c(c4)OCO5)no3)C2)cc1 (configuration not stated),–,–,–,–,–,–
COC1=CC(=O)C(OC)=C(OC)C1=O,–,–,58.5,–,–,–
COc1ccc(/C=N/NC(=O)c2ccncc2)cc1OC,–,–,–,–,–,–
COCCn1c(C)cc(C(=O)Cn2nc(C(=O)O)c3ccccc3c2=O)c1C,–,69,–,–,–,–
Cc1nc2ccc(N)cc2s1,–,–,–,–,–,–
COc1ccc(-c2cc(C(=O)Nc3ccc(C)c(C)c3)no2)cc1,–,–,–,–,–,–
OC1(c2cccc(C(F)(F)F)c2)CCN(c2ncnc3c2[nH]c2ccccc23)CC1,–,58,–,–,·,–
Cc1cc(Nc2ccccc2)nn1C(=O)c1ccccc1,–,–,–,–,·,–
COc1ccc2[nH]c(=O)c(CN(CCO)S(=O)(=O)c3c(C)ccc4nsnc34)cc2c1,–,–,–,–,·,–
COc1ccc(S(=O)(=O)N[C@@H]2CC[C@H](CCn3cc(-c4ccccc4F)nn3)O[C@H]2CO)cc1,·,·,·,·,–,·
O=C(O)c1cccc(Nc2nc(-c3ccc([N+](=O)[O-])cc3)nc3ccccc23)c1,–,–,–,–,–,–
COc1cccc(C(=O)Nc2ccc(C(=O)NCC3CCCO3)cc2)c1 (configuration not stated),–,–,–,–,–,–
Cc1nc(Nc2nc3ccccc3o2)nc2c1CCC2,–,91,–,–,·,–
CC(=O)Nc1ccc(S(=O)(=O)N(C)c2ccccc2)cc1,–,–,–,–,·,–
O=C(Nc1ccc(S(=O)(=O)N2CCCCC2)cc1)c1ccc(CN2CCOCC2)cc1,–,68,–,–,·,–
CCOC(=O)c1c(C)[nH]c(C2=NNC(=NC3CC3)SC2)c1C,–,85,–,–,·,–
O=C(Nc1ccccc1C(=O)O)c1ccc(Cl)c(S(=O)(=O)N2CCOCC2)c1,–,–,–,–,·,–

# Bioassay records from PubChem.
